Among all 360,000 compounds or so, about 16,000 (4.4%) were called active. Roughly 9% stayed inconclusive and do not appear here. The call rests on the fitted dose curve; in most records, active means well fitted inhibition curve with a large enough effect; inconclusive means small, poorly fitted or top-dose-only effect; inactive means no such curve, though single readings can be large or run the other way. Shown is part of a subset that was picked to be rich in actives. A call without a number means that no potency is given here.
Potency means the concentration at half of the fitted maximal effect.

The target in the experiment is Bromodomain adjacent to zinc finger domain protein 2B (Homo sapiens) (UniProt Q9UIF8). As to the kind of experiment: qHTS Assay for Inhibitors of BAZ2B. Further: nearly all actives have a fitted effect of over 60% in size. To be noted: AlphaScreen BAZ2B-H3K14Ac peptide displacement; series mostly up to 114 µM. The method in brief: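 Complex of BAZ2B and biotin-H3K14Ac (50 nM apiece) forms over 30 min at RT, then faces library compounds up to 110 uM for another 30 min; AlphaScreen beads added, 20 min dark incubation, luminescence read.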
Bromodomain adjacent to zinc finger domain protein 2B (Homo sapiens), sequence (Q9UIF8 whole entry, looked up, the tested form may be a part): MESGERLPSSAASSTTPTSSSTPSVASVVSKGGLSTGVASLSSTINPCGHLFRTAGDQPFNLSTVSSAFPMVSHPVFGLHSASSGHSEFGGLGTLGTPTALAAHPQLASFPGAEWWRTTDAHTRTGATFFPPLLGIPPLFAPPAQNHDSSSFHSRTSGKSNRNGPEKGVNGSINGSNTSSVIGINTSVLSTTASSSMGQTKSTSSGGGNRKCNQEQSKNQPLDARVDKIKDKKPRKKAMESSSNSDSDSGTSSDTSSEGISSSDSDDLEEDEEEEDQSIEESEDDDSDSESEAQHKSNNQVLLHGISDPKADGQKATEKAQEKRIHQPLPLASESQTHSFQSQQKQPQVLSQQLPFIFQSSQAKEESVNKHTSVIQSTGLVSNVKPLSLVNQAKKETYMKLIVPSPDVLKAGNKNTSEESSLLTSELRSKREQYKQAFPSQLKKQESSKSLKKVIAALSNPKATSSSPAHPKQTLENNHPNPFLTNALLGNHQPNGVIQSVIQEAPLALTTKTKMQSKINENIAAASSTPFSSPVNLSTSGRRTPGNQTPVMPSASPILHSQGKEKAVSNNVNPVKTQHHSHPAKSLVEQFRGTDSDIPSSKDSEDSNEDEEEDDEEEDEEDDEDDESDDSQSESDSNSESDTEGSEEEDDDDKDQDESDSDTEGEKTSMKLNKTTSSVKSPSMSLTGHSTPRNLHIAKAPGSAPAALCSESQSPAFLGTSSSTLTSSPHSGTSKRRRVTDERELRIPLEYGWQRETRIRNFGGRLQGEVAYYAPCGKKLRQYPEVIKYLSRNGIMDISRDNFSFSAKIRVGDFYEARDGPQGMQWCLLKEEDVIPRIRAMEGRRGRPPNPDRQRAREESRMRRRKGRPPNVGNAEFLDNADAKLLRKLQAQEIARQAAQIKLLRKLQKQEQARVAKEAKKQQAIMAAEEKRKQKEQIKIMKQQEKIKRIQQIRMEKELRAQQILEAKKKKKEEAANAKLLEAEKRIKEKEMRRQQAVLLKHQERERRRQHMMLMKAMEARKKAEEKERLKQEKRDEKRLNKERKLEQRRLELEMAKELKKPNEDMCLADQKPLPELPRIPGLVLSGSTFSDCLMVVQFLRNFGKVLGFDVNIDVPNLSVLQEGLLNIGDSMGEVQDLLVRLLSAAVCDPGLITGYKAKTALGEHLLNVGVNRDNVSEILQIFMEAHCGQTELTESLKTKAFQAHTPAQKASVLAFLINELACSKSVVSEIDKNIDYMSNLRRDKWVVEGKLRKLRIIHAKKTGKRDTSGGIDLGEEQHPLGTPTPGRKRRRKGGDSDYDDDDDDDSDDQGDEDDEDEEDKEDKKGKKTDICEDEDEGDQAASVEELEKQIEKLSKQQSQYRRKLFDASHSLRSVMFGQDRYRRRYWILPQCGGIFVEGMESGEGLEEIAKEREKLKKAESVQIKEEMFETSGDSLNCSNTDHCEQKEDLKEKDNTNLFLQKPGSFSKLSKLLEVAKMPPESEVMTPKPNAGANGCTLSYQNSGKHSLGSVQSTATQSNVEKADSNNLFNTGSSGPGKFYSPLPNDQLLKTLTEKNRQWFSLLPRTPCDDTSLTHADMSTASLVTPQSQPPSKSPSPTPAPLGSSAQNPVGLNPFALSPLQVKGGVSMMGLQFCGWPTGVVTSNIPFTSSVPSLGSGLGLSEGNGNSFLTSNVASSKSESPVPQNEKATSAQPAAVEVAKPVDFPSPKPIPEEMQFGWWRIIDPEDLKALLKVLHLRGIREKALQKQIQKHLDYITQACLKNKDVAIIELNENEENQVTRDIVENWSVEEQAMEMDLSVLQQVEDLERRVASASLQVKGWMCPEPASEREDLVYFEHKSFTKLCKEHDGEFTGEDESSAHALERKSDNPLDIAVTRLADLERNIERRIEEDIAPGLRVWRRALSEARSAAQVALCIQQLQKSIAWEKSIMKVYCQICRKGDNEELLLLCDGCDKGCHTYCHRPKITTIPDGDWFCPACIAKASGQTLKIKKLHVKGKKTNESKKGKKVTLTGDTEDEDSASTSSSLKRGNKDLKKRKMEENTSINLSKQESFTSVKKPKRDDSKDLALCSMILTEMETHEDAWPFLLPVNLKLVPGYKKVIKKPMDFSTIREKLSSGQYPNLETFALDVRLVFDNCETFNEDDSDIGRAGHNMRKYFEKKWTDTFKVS
On the technique in general: Quantitative high-throughput screening tests each substance at several concentrations.
`Cc1c(Cl)cccc1NC(=O)C(=O)NCCc1csc2nc(-c3ccccc3F)nn12`: the Potency result was “inactive”.

As to `COc1ccc(/C=C2/C(=O)N(c3ccccc3)N=C2C)c(OC)c1`, the Potency is 11.2 µM (active). Next, `CCOC(=O)c1c(NC(=O)c2cc(-c3ccc(Cl)cc3)on2)sc2c1CCCC2`: “inactive”. In the case of `CC(C)(C)OC(=O)N1CCC(NC(=O)c2[nH]cnc2C(=O)N[C@@H](Cc2ccccc2)C(=O)OCc2ccccc2)CC1` it was “inactive”; in that of `O=C(C1COc2ccccc2O1)N(Cc1cccnc1)c1nc2c(F)cc(F)cc2s1` (stereo not drawn), “inactive”. In the case of `ON=C1/C(=N\O)CC2(C/C1=N/O)OCCO2` it was 22.4 µM (active); in that of `COc1ccc(OCC(O)CNC(=O)Nc2ccc(Cl)cc2)cc1` (stereo not drawn), “inactive”; in that of `CC(=O)c1ccc(NS(=O)(=O)c2ccc(-c3cc(C)no3)s2)cc1`, “inactive”.

Turning to `Cc1cc(Cl)ccc1OCCCC(=O)NCc1ccccn1`, the Potency entry is “inactive”.

Turning to `CC(O)CNCCOc1cccc(Oc2ccccc2)c1` (stereo not drawn), the Potency is 50.1 µM (active). In the case of `CCN(C(=O)CN1C(=O)/C(=C/c2ccc(F)cc2)SC1=S)C1CCS(=O)(=O)C1` (stereo not drawn) it was “inactive”. Take `COc1cccc(-n2c(=S)sc3c(=O)n(-c4ccccc4C)c(SCC(=O)O)nc32)c1`: the Potency result was “inactive”. In the case of `COc1cc(OC)c(C(=O)Nc2ccc(N(C)C)cc2)cc1OC` it was 50.1 µM (active). In the case of `CC1CC(C)CN(CC(=O)Nc2ccc(S(N)(=O)=O)cc2)C1` (stereo not drawn) it was “inactive”. Take `COc1ccc(-n2c(=O)[nH]c3cc(C(=O)NCCc4ccc(OC)c(OC)c4)ccc3c2=O)c(OC)c1`: the Potency entry was “inactive”. In the case of `CCn1cc(NC(=O)Nc2ccc(OC)c(OC)c2)c(C(N)=O)n1` it was “inactive”.

Consider `CCOc1ccc(N2CC(C)Cn3c2nc2c3c(=O)n(Cc3c(F)cccc3Cl)c(=O)n2C)cc1` (stereo not drawn), for which the Potency entry was “inactive”. In the case of `CCOC(=O)Cc1csc(NC(=O)CSc2ccc(Br)cc2)n1` it was “inactive”.

Regarding `COc1cccc(-c2nnc(SCC(=O)N3CCC(C)CC3)o2)c1`, the Potency result is “inactive”. As to `Cc1cc(C)cc(OCC(=O)Nc2nc(-c3ccc(F)cc3)ns2)c1`, the Potency result is “inactive”. In the case of `COc1ccc(N2CCN(C(=O)CSCc3nc(-c4ccccc4Cl)oc3C)CC2)cc1`, the Potency entry is “inactive”. In the case of `CN1CCN(CCCCOc2cccc3ccccc23)CC1` it was “inactive”.

As to `CCOC(=O)N1CCc2c(sc3c2c(=O)n(Cc2ccccc2)c(=O)n3CC(=O)Nc2cccc(C)c2)C1`, the Potency entry is “inactive”. Take `O=C(Nc1ccc(Oc2ccccc2)cc1)C1CCN(S(=O)(=O)c2ccc(Cl)cc2)CC1`: the Potency result was “inactive”. In the case of `CN(C(=O)CSc1nc2ccc(NC(=O)COc3ccccc3)cc2s1)c1ccccc1` it was “inactive”.

With `C#CCOCCOCCOCCNc1nc(N2CCN(C(=O)[C@H](CCCCN)n3cc(CCC(=O)O)nn3)CC2)nc(N2CCN(C(=O)[C@H](CCCCN)n3cc(CC(C)O)nn3)CC2)n1` (stereo partly drawn), the Potency entry was “inactive”. In the case of `COCCCn1c(SCC(=O)Nc2ccccc2)nnc1-c1ccncc1` it was “inactive”.

`COc1ccc(OC)c(NC(=O)C2CCCN(S(=O)(=O)c3ccc4c(c3)CCCC(=O)N4)C2)c1` (stereo not drawn): the Potency result was “inactive”. In the case of `COc1ccc(C(=O)NCCCN2CCOCC2)cc1Br` it was “inactive”; in that of `CC1=CC(C)(C)Nc2ccc(OC(=O)C(Cc3ccccc3)N3C(=O)C4CCCCC4C3=O)cc21` (stereo not drawn), “inactive”. Next, `COc1ccc(OC)c(-c2csc(-c3c(N)c(C(=O)c4ccccc4)n4ccccc34)n2)c1`: “inactive”. In the case of `Clc1ccccc1CSc1nnc(-c2ccco2)c(-c2ccco2)n1` it was 14.1 µM (active).

In the case of `COc1ccc(OCCCCN2CCC(C)CC2)cc1`, the Potency was 79.4 µM (active).

`O=c1cc(-c2ccccc2)n2c(SCc3ccccc3)nnc2[nH]1`: the Potency result is “inactive”. Next, `COc1cc(CC(=O)Nc2nc(-c3ccc(F)c(F)c3)cs2)cc(OC)c1OC`: “inactive”. Next, `Cc1ccccc1Nc1scc(-c2ccc(Br)cc2)[n+]1-c1ccccc1C`: 11.2 µM (active); `CCOc1ccc(N(CC)C(=O)c2noc3c2COc2ccc(C)cc2-3)cc1`: “inactive”. Next, `Cc1ccc(C2c3[nH]c4ccccc4c3CCN2C(=O)c2cccc(C)c2)cc1` (stereo not drawn): “inactive”; `CCOC(=O)c1ccc(NC(=O)c2c(NCc3cccs3)sc3c2CCCC3)cc1`: 28.2 µM (active); `CCCCCCn1nnc2sc(-c3ccccc3)cc2c1=O`: “inactive”. As for `CCN(CC)CCC(c1cc(OC)c(OC)c(OC)c1)c1c(OC)cc(OC)c2c(-c3ccccc3)cc(=O)oc12` (stereo not drawn), the Potency entry is “inactive”. Next, `COc1ccc(N=C(C)c2sc3ccccc3c2O)cc1`: “inactive”; `COC(=O)c1ccccc1NC(=O)c1cnn(-c2ccc(F)cc2)c1-n1cccc1`: “inactive”. Next, `COC(=O)N/N=C/c1ccc(/C=N/NC(=O)OC)cc1`: “inactive”; `O=C(COC(=O)c1ccccc1F)Nc1cc(S(=O)(=O)N2CCOCC2)ccc1N1CCCC1`: “inactive”; `COc1ccc(-c2cc(C(=O)NCc3cc(OC)c(OC)c(OC)c3)[nH]n2)cc1`: “inactive”.

On to `Cc1cc(C(=O)NNC(=S)Nc2ccccc2C)cs1`, for which the Potency result is “inactive”. Next, `Nc1scc[n+]1Cc1cccc2cccnc12`: “inactive”. In the case of `CC(=O)Nc1ccc(NC(=O)c2cc3sccc3n2Cc2ccc(F)cc2)cc1` it was “inactive”. Next, `C/C(=N\NC(=O)Cc1ccc(Br)cc1)c1cccnc1`: “inactive”; `Cc1c(Cl)cnc(NC(=O)COC(=O)c2ccc(S(=O)(=O)NCc3ccco3)cc2)c1Cl`: 50.1 µM (active); `COc1ccc(CNC(=O)/C(C#N)=C/c2cccc(OC)c2OC)cc1`: “inactive”.

Consider `COc1cc2[nH]c(=O)n(Cc3ccc(C(=O)NCc4ccc(C)cc4)cc3)c(=O)c2cc1OC`, for which the Potency result is “inactive”. Next, `Cc1ccc(CN2C(=O)N/C(=C/c3cc(C)n(-c4ccccn4)c3C)C2=O)cc1`: “inactive”; `CC(=O)c1c(C)n(S(=O)(=O)c2ccc(Cl)cc2)c2ccc(NS(=O)(=O)c3ccc(Cl)cc3)cc12`: “inactive”; `COc1ccc(Cl)cc1NC(=O)CCS(=O)(=O)c1cc2c(cc1C)NC(=O)CO2`: “inactive”.

As to `CCOC(=O)c1cnc2c(C)cc(C)cc2c1Nc1ccc(N2CCOCC2)cc1`, the Potency was 7.08 µM (active). For `CCc1nc2cccnc2n1-c1ccc(CC(=O)Nc2c(C)cccc2C)cc1`, the Potency result is “inactive”.

As to `COc1ccc(CCC(=O)NCc2ccc3c(c2)CCN3C(=O)c2ccc(F)cc2)cc1`, the Potency result was “inactive”. Next, `COc1ccccc1Nc1nc(N)nc(CN(C)C2CCCCC2)n1`: 10 µM (active); `O=C(COc1ccc(Cl)cc1)Nc1ccccc1OCc1cc(=O)n2ccccc2n1`: “inactive”.

For `CC1CCC2(CC1)N=C(c1ccccc1)C(=O)N2CC(=O)Nc1ccc(F)c(Cl)c1` (stereo not drawn), the Potency result was “inactive”. In the case of `CCn1c2ccccc2c2cc(NC(=O)CNC)ccc21`, the Potency is 56.2 µM (active). Next, `CCN1CCN(C(c2cccnc2)c2cc(Cl)c3cccnc3c2O)CC1` (stereo not drawn): 11.2 µM (active); `Cc1ccc(/C=N/NC(=O)c2cc3ccccc3cc2O)o1`: “inactive”. In the case of `O=C1c2ccccc2NC(c2ccc(-c3cccc(Cl)c3)o2)N1O` (stereo not drawn) it was “inactive”; in that of `O=C(Cc1ccc(S(=O)(=O)N2CCCC2)s1)NC1CCCCCC1`, 50.1 µM (active); in that of `Cc1ccc(Cl)cc1N1CCN(C(=O)C2CCC(CNS(=O)(=O)c3cccs3)CC2)CC1` (stereo not drawn), “inactive”. On to `COc1ccc(NCc2nnc(SCc3ccccc3)n2-c2ccc(OC)cc2)cc1`, for which the Potency was 50.1 µM (active).

As to `O=C(c1ccccc1F)N1CCC(c2nc3c(nnn3Cc3cccc(F)c3)c(=O)[nH]2)CC1`, the Potency result is “inactive”. With `O=C(CNCc1ccco1)Nc1cc(S(=O)(=O)N2CCOCC2)ccc1N1CCCC1`, the Potency was 50.1 µM (active). Turning to `COc1cc(OC)cc(C(=O)NCCc2csc3nc(-c4ccccc4F)nn23)c1`, the Potency result was “inactive”. Take `O=C(CCCn1c(=O)c2cccn2c2cccnc21)NCc1ccc(F)cc1`: the Potency result was “inactive”.

In the case of `CCC1CCCCN1Cc1c(O)ccc2c(=O)c(Oc3ccccc3Cl)c(C(F)(F)F)oc12` (stereo not drawn), the Potency result is “inactive”. In the case of `CN(C(=O)c1ccc2c(c1)N(Cc1cccc(Cl)c1)C(=O)c1ccccc1S2=O)C1CCCCC1` (stereo not drawn) it was “inactive”; in that of `O=C(c1cccc(Cl)c1)N1CCN(CCc2ccncc2)CC1`, “inactive”; in that of `Cc1cc(=O)n2[nH]c(-c3sccc3-n3c(C)ccc3C)cc2n1`, 50.1 µM (active). Next, `COc1ccc(CC(=O)N/N=C/c2cc([N+](=O)[O-])cc(Br)c2O)cc1`: “inactive”.

Take `Cc1cc(C)cc(-n2c(SCC(=O)NCC3CCCO3)nc3c([nH]c4ccccc43)c2=O)c1` (stereo not drawn): the Potency entry was “inactive”. Next, `Cc1ccc(Nc2cc(C)nc3c(C)ccc([N+](=O)[O-])c23)cc1`: 10 µM (active); `Cc1ccc(NC(=O)CN2C(=O)CC(C)Sc3ccccc32)c(C)c1` (stereo not drawn): “inactive”; `COc1ccc(C(=O)NCC(c2ccc(N(C)C)cc2)N2CCc3ccccc32)c(OC)c1` (stereo not drawn): “inactive”. Next, `CCOCCCNC(=O)c1ccc2nc(CCc3ccccc3)oc2c1`: “inactive”; `CCN(CCCNC(=O)Cn1ncc2c([nH]c3ccccc32)c1=O)c1cccc(C)c1`: “inactive”.

For `COc1cccc(N2CCN(C(=O)CCCCCn3c(=O)[nH]c4ccccc4c3=O)CC2)c1`, the Potency result is “inactive”. With `CCC(=O)N1c2ccccc2CC1C(=O)N1CCN(c2ccccc2)CC1` (stereo not drawn), the Potency result is “inactive”. Next, `O=c1[nH]n2c(-c3ccccc3)nc(O)c2c2ccccc12`: “inactive”; `COC(=O)C1=C(C)NC(=O)CC1c1ccccc1OC` (stereo not drawn): “inactive”. Take `CSC(=S)N/N=C/c1c[nH]c2ccccc12`: the Potency was 35.5 µM (active).

On to `Cc1ccc(-c2nc(SCC(=O)Nc3ccccc3OC(F)F)c3c(C)c(C(=O)O)sc3n2)cc1`, for which the Potency was 44.7 µM (active). For `O=C(C1CCC1)N1CCN(c2ccccc2)CC1`, the Potency result is “inactive”.

As to `Cc1csc(Nc2ccc(Cl)cc2)[n+]1-c1ccc(Cl)cc1`, the Potency is 12.6 µM (active).

In the case of `COc1cc(Nc2nc(-c3ccc(OC)c(OC)c3)nc3ccccc23)cc(OC)c1`, the Potency entry was “inactive”. Next, `Cc1ccc2c(Cl)c(C(=O)Nc3nn[nH]n3)sc2c1`: 50.1 µM (active); `Cc1ccc(-n2ncc3c(N4CCC(C(N)=O)CC4)ncnc32)cc1`: “inactive”; `COc1cc(C(=O)Nc2ccc(OCc3cc(=O)n4ccc(C)cc4n3)cc2)cc(OC)c1OC`: “inactive”.

Turning to `O=C(O)c1cccc(NC(=S)N/N=C/c2c[nH]c3ccccc23)c1`, the Potency entry is “inactive”. Next, `O=C(CCOc1ccccc1)N(Cc1cccnc1)c1nc2ccc(Cl)cc2s1`: “inactive”.
